We go through 32 compounds from PubChem BioAssay (NCATS).

SMILES strings stand for the structures. Inconclusive results are not listed. Active and inactive are the calls of the source. Unless noted, the call rests on the fitted dose curve; in most records, active means well fitted inhibition curve with a large enough effect; inconclusive means small, poorly fitted or top-dose-only effect; inactive means flat fitted curve, though single readings scatter.

Test [1] is described as follows: qHTS drug screen for cell cycle checkpoint inhibitors in PARPi-resistant BRCA-mutant ovarian cancer cell lines. (AID 1963452; calls by dose curve). The settings on record: PEO1/OlaR viability, CellTiter-Glo luminescence, 96 h, stronger effect = lower value. In a few lines: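 PEO1, PEO4 and PEO1/OlaR ovarian cancer cells, 600 per well, exposed 96 h at 37C to a dilution series. Viability read by CellTiter-Glo luminescence, normalized to DMSO and empty wells; activity summarized as Z-AUC.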
Background: Quantitative high-throughput screening tests each substance at several concentrations.

A further test deals with 7G8. Nature of the test: qHTS profiling for inhibitors of Plasmodium falciparum proliferation (AID 504749). Further: nearly all actives have a fitted effect of over 60% in size. Further: potency means the concentration at half of the fitted maximal effect.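 On activity, negative = inhibition: 0% = DMSO vehicle and full inhibition = artemisinin control.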 The conditions noted are these: P. falciparum in erythrocytes, SYBR Green DNA, 72 h; series mostly up to 28.7 µM. In a few lines:
(§1)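 P. falciparum-infected erythrocytes (0.3% parasitemia, 2.5% hematocrit final) were exposed to compounds for 72 h at 37 C in 5% CO2, then lysed with SYBR Green buffer overnight at room temperature; parasite DNA fluorescence was normalized to artemisinin and DMSO controls.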

Assay in test [2]: as above
The conditions noted are these: P. falciparum in erythrocytes, SYBR Green DNA, 72 h. In a few lines: as §1

A further test concerns 3D7. The description is as above. The conditions noted are these: P. falciparum in erythrocytes, SYBR Green DNA, 72 h; series mostly up to 28.7 µM. In a few lines: as §1
A short description of test [3]: qHTS for identification of novel therapeutic agents for treatment of microphthalmiaassociated transcription factor (MiT) renal cell carcinoma (RCC) (AID 1963991; calls by dose curve; further: potency means the concentration at half of the fitted maximal effect). The conditions noted are these: CellTiter-Glo, 48 h; for Potency: active = Z-AUC below -0.8 in all three lines; for z-score: stronger effect = lower value. In a few lines:
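Curves over 11 concentrations were fitted to CellTiter-Glo luminescence, scaled between empty wells (0%) and DMSO (100%) viability. Cells were UOK109, UOK124 and UOK145 TFE3-fusion RCC lines at 500/well, exposed 48 hours at 37 C.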

Setting [4] is: measured here: PEO1 parental Z-AUC.
Where [5] appears, read: at 28.7 µM (top of the series), parasite line A.
Setting [6] is: at 28.7 µM (top of the series), parasite line B.
The mark [7] stands for this setting: TFE3-RCC UOK109 viability, measured here: UOK109 Z-AUC.
Where [8] appears, read: TFE3-RCC viability, measured here: UOK124 Z-AUC.
The mark [9] stands for this setting: TFE3-RCC viability, measured here: UOK145 Z-AUC.
The mark [10] stands for this setting: at 12.8 µM (top of the series), parasite line A.

As for `CC(=O)O[C@]1(C(C)=O)CC[C@H]2[C@@H]3C=C(Cl)C4=CC(=O)[C@@H]5C[C@@H]5[C@]4(C)[C@H]3CC[C@@]21C`, the Z-AUC in test [1] was 0.151 (inactive); in test [1] (setting [4]) it was 0.0304; in test [1] (measured here: PEO4 Z-AUC), 0.0664. In addition, the Potency with 7G8 is 11.2 µM (active).

`O=C(O)c1c(Cl)c(Cl)c(Cl)c(Cl)c1-c1c2cc(I)c(=O)c(I)c-2oc2c(I)c(O)c(I)cc12`: the figures for the Z-AUC in test [1], in test [1] (setting [4]) and in test [1] (measured here: PEO4 Z-AUC) were 0.15 (inactive), 0.353 and 0.104, respectively. The activity, negative = inhibition is 1.68% (inactive) in test [2] (setting [5]) and 2.35% (inactive) in test [2] (setting [6]). The compound was called inactive in the test on 3D7. The Potency result with 7G8 was “inactive”.

As to `c1ccc2c(-c3cnn4cc(-c5ccc(N6CCNCC6)cc5)cnc34)ccnc2c1`, the Z-AUC was -0.163 (inactive) in test [1], -0.568 in test [1] (setting [4]) and -0.419 in test [1] (measured here: PEO4 Z-AUC). Moreover, in test [3] (TFE3-RCC UOK109 viability), the Potency was 18.7 µM (active). The values for the z-score in test [3] (setting [7]), in test [3] (setting [8]) and in test [3] (setting [9]) were -0.898, -1.42 and -1.11, respectively.

Consider `CCC(=O)O[C@]1(C(=O)CO)CC[C@H]2[C@@H]3CCC4=CC(=O)CC[C@]4(C)[C@@H]3CC[C@@]21C`, for which the z-score in test [3] (setting [7]) came out at 1.05; in test [3] (setting [8]), 0.404; in test [3] (setting [9]), 0.464.

For the compound `CC/C(=C(\c1ccccc1)c1ccc(OCCN(C)C)cc1)c1ccccc1`, the figures for the Z-AUC in test [1], in test [1] (setting [4]) and in test [1] (measured here: PEO4 Z-AUC) were -0.344 (inactive), -0.716 and -0.672, respectively. Besides, in the test with 7G8, the Potency is 12.6 µM (active).

`COc1cc(N2CCC(N3CCN(C)CC3)CC2)ccc1Nc1ncc(Cl)c(Nc2ccccc2S(=O)(=O)C(C)C)n1`: the Z-AUC in test [1] is -0.172 (inactive); in test [1] (setting [4]), -0.594; in test [1] (measured here: PEO4 Z-AUC), -0.618. In addition, in test [3] (TFE3-RCC UOK109 viability), the Potency was 14.8 µM (active). For the same compound, the z-score in test [3] (setting [7]) is -1.55; in test [3] (setting [8]) it was -1.62; in test [3] (setting [9]) it was -1.41.

`CC=CC(=O)N(CC)c1ccccc1C`: the values for the z-score in test [3] (setting [7]), in test [3] (setting [8]) and in test [3] (setting [9]) were 1.15, 0.231 and 0.523, respectively.

As for `Cc1ccccc1C(C(=O)NC1CCCCC1)N(C(=O)Cn1ccnc1C)c1cccc(F)c1` (stereo not drawn), the results for the Z-AUC in test [1], in test [1] (setting [4]) and in test [1] (measured here: PEO4 Z-AUC) were 0.113 (inactive), 0.941 and 0.654, respectively. The z-score in test [3] (setting [7]) amounted to 0.6; in test [3] (setting [8]), 0.139; in test [3] (setting [9]), 0.682.

Consider `CC(=Cc1ccccc1)C=C1SC(=S)N(CC(=O)O)C1=O`, for which the z-score stood at 1.2 in test [3] (setting [7]), 1.04 in test [3] (setting [8]) and 0.683 in test [3] (setting [9]).

Turning to `CC(C)(C)COc1ccc(-n2cc(C(=O)O)cn2)cc1C#N`, the z-score in test [3] (setting [7]) was found to be 1.01; in test [3] (setting [8]) it was 0.953; in test [3] (setting [9]), 0.498.

For the compound `CCc1ccc(C=C2SC(=S)NC2=O)cc1`, the results for the z-score in test [3] (setting [7]), in test [3] (setting [8]) and in test [3] (setting [9]) were -0.104, 0.457 and -0.976, respectively.

Consider `O=C(O)c1cc(-c2ccccc2)nc2ccccc12`, for which the activity, negative = inhibition is -2.25% (inactive) in test [2] (setting [5]) and 7.48% (inactive) in test [2] (setting [6]). In addition, in the test on 3D7, the call was inactive. The Potency entry in the test on 7G8 is “inactive”.

Take `O=C(NCCN1CCOCC1)c1ccc(Cl)cc1`: the activity, negative = inhibition is 9.62% (inactive) in test [2] (setting [5]) and 3.61% (inactive) in test [2] (setting [6]). Further, in the test with 3D7, the call was inactive. The Potency entry in the test on 7G8 is “inactive”.

Turning to `CO[C@H]1C[C@@H]2CC[C@@H](C)[C@@](O)(O2)C(=O)C(=O)N2CCCC[C@@H]2C(=O)O[C@H]([C@H](C)C[C@@H]2CC[C@H](OP(C)(C)=O)[C@H](OC)C2)CC(=O)[C@H](C)C=C(C)[C@@H](O)[C@@H](OC)C(=O)[C@H](C)C[C@H](C)C=CC=CC=C1C`, the values for the z-score in test [3] (setting [7]), in test [3] (setting [8]) and in test [3] (setting [9]) were 0.0461, 0.621 and -0.765, respectively.

As to `NCCS`, the activity, negative = inhibition in test [2] (setting [5]) was 9.12% (inactive); in test [2] (setting [6]), 7.21% (inactive). Also, the outcome in the test on 3D7 was inactive. Further, the Potency entry in the test on 7G8 is “inactive”.

Take `CCC(CC)[C@H](NC(C)=O)[C@@H]1[C@H](O)[C@@H](C(=O)O)C[C@@H]1N=C(N)N`: the values for the z-score in test [3] (setting [7]), in test [3] (setting [8]) and in test [3] (setting [9]) were 0.127, -0.172 and -0.0122, respectively.

For `CC[C@H]1OC(=O)[C@H](C)[C@@H](O[C@H]2C[C@@](C)(OC)[C@@H](O)[C@H](C)O2)[C@H](C)[C@@H](O[C@@H]2O[C@H](C)C[C@H](N(C)C)[C@@H]2O)[C@](C)(O)C[C@@H](C)CN(C)[C@H](C)[C@@H](O)[C@]1(C)O`, the z-score in test [3] (setting [7]) is -4; in test [3] (setting [8]), 0.7; in test [3] (setting [9]), 0.923.

In the case of `O=C1NCC2(CCN(CCc3ccccc3)CC2)O1`, the activity, negative = inhibition in test [2] (setting [5]) is 12% (inactive); in test [2] (setting [6]), 1.55% (inactive). The outcome in the test on 3D7 was inactive. In the test on 7G8, the Potency entry is “inactive”.

Consider `CCCNC(=O)NS(=O)(=O)c1ccc(Cl)cc1`, for which the activity, negative = inhibition in test [2] (setting [5]) is 14.4% (inactive); in test [2] (setting [6]) it was 10.3% (inactive). Besides, in the test with 3D7, the result was inactive. Moreover, in the test with 7G8, the Potency result is “inactive”.

With `C[N+]1(C)[C@@H]2CC(OC(=O)[C@H](CO)c3ccccc3)C[C@H]1[C@H]1O[C@@H]12` (stereo partly drawn), the z-score stood at 0.318 in test [3] (setting [7]), 0.652 in test [3] (setting [8]) and 0.553 in test [3] (setting [9]).

For the compound `Clc1ccc(Cn2c(CN3CCCC3)nc3ccccc32)cc1`, the activity, negative = inhibition in test [2] (setting [10]) is 5.36% (inactive). Also, in the test on 3D7, the result was inactive. Further, the Potency in the test on 7G8 is 3.16 µM (active).

For the compound `O=c1[nH]cnc2c1ncn2[C@H]1CC[C@@H](CO)O1`, the activity, negative = inhibition is -0.993% (inactive) in test [2] (setting [5]) and 7.28% (inactive) in test [2] (setting [6]). For the same compound, in the test with 3D7, the outcome was inactive. Besides, in the test on 7G8, the Potency was 10 µM (active).

As to `CC1(C)O[C@H]2C[C@@H]3[C@H]4CCC5=CC(=O)C=C[C@]5(C)[C@@]4(F)[C@@H](O)C[C@]3(C)[C@]2(C(=O)CO)O1`, the results for the activity, negative = inhibition in test [2] (setting [5]) and in test [2] (setting [6]) were -0.373% (inactive) and -9.39% (inactive), respectively. In the test with 3D7, the outcome was inactive. For the same compound, in the test with 7G8, the Potency is 8.91 µM (active).

`CCCCC1C(=O)N(c2ccccc2)N(c2ccccc2)C1=O`: the Potency entry in the test on 7G8 was “inactive”.

With `C[C@]12CC[C@@H]3c4ccc(O)cc4CC[C@H]3[C@H]1C[C@@H](O)[C@H]2O`, the z-score in test [3] (setting [7]) was found to be 1.3; in test [3] (setting [8]) it was 0.473; in test [3] (setting [9]) it was 0.59.

Turning to `O=C1Nc2ccc(Cl)cc2C(C#CC2CC2)(C(F)(F)F)O1` (stereo not drawn), the activity, negative = inhibition was -18.6% (inactive) in test [2] (setting [5]) and 0.376% (inactive) in test [2] (setting [6]). In addition, in the test with 3D7, the compound was classed as inactive. The Potency in the test on 7G8 was 11.2 µM (active).

`CCN(CC)CCOC(=O)c1ccc(N)cc1`: in test [2] (setting [10]), the activity, negative = inhibition was -0.702% (inactive). Moreover, the result in the test on 3D7 was inactive. Besides, the Potency entry with 7G8 was “inactive”.

In the case of `O=C1NC(=O)C(c2ccccc2)(c2ccccc2)N1`, the activity, negative = inhibition in test [2] (setting [5]) is 3.02% (inactive); in test [2] (setting [6]) it was -26.3% (inactive). Further, in the test with 3D7, the call was inactive. Also, the Potency result in the test with 7G8 is “inactive”.

As for `C[N+](C)(C)CCCCCC[N+](C)(C)C`, the activity, negative = inhibition was 4.23% (inactive) in test [2] (setting [5]) and 5.66% (inactive) in test [2] (setting [6]). In addition, in the test on 3D7, the compound was classed as inactive. For the same compound, in the test with 7G8, the Potency result was “inactive”.

On to `CC(=NNC(=S)N1CCC1)c1ccccn1`, for which, in test [3] (TFE3-RCC UOK109 viability), the Potency is 0.00332 µM (active). Besides, the z-score in test [3] (setting [7]) was -4; in test [3] (setting [8]), -1.96; in test [3] (setting [9]), -2.39.

Turning to `NC1CCC(Nc2nc(Nc3ccc(C(=O)N4CCCCC4)cc3)c3ncn(-c4cccc(F)c4)c3n2)CC1` (stereo not drawn), the z-score came to 0.32 in test [3] (setting [7]), 0.539 in test [3] (setting [8]) and 0.657 in test [3] (setting [9]).

As to `CO[C@H]1C=CC=C(C)C(=O)NC2=CC(=O)C(NCCN(C)C)=C(C[C@@H](C)C[C@H](OC)[C@@H](O)[C@@H](C)C=C(C)[C@@H]1OC(N)=O)C2=O`, in test [3] (TFE3-RCC UOK109 viability), the Potency is 2.64 µM (active). In addition, the z-score in test [3] (setting [7]) was -1.45; in test [3] (setting [8]), -3.65; in test [3] (setting [9]), -1.68.
